Assay outcomes (PubChem)
Rows were chosen to be rich in hits. Some 4.8% of all compounds tested hit in one or more screens of this group.
hcDAF12 agonist: H. contortus DAF-12 nuclear receptor activators, primary screen, cell-based, luminescence, HEK293, lit1-tk-luc reporter; HEK293 hcDAF-12 lit1-tk-luc reporter; 0% DMSO, 100% Δ7-dafachronic acid; activation, % at 6.8 µM; 1.4% of 370,000 active; AID 652067, 2013;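 active means activation above the mean of all tested compounds plus 3 SD, cut at about 5.5% in these data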
DAX1 inh-1: DAX1 (NR0B1) inhibitors on StAR promoter, primary screen, cell-based, luminescence, SF-1 (NR5A1), full-length DAX-1. HEK293T StAR-luciferase reporter, SF-1/DAX-1 repression relief. inhibition, % at 6.8 µM. 1.1% of 370,000 active. AID 652010, 2013;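 active means inhibition above the mean over all tested compounds plus 3 SD, cut at about 3.6% in these data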;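 further: higher inhibition means more luminescence from relief of DAX-1 repression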
ssDAF12 agonist: S. stercoralis DAF-12 nuclear receptor activators, primary screen, cell-based, luminescence, HEK293, GRIP1 co-expression, lit1-tk-luc; HEK293 ssDAF-12/GRIP1 lit1-tk-luc reporter; % of 3 µM dafachronic acid response; activation, % at 6.8 µM; 1% of 370,000 active; AID 652126, 2013;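 active means activation above the mean over all tested compounds plus 3 SD, cut at about 0.9% in these data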
hgDAF-12 ag: H. glycines DAF-12 receptor agonists, primary screen, cell-based, luminescence, HEK293, GAL4 fusion, UAS-luciferase; Nuclear hormone receptor DAF-12 (Heterodera glycines), GAL4 fusion; HEK293 GAL4-hgDAF12 UAS-luciferase reporter, agonist luminescence; normalized to butyrate control; activation, % at 6.8 µM; 1.8% of 370,000 active; AID 687014, 2013;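 active means activation above a cutoff set at the mean of all screened compounds plus 3 SD, cut at about 10% in these data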
SMARCA2 act: SMARCA2 (BRM) function activators, primary screen, cell-based, luminescence, high throughput; AID 652017, 2013; 1% of 370,000 active; activation, % at 9.1 µM; MG213 cells, MMTV-luciferase reporter, dexamethasone, overnight; in the data active means activation above about 7.8%
DAX1 inh-2: DAX1 (NR0B1) inhibitors, primary screen, cell-based, HEK293, Gal4-DAX1, luciferase luminescence; HEK293 Gal4-DAX1 luciferase reporter; inhibition, % at 6.75 µM; Nuclear receptor subfamily 0 group B member 1 (Homo sapiens), P51843; 0.99% of 340,000 active;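 active means inhibition above the mean over all tested compounds plus 3 SD, cut at about 4.2% in these data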;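 further: inhibition shows as a rise in luminescence from relieved DAX1 repression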
LXRb hcDAF ctr: LXR agonists, Gal4 luciferase reporter, confirmation, counter-screen for hcDAF-12 agonist project, cell-based, luminescence, HEK293, H. contortus campaign; activation, % at 6.8 µM; HEK293 Gal4-LXR tk-luc reporter, 24 h; normalized: DMSO 0%, positive control 100%; 3,400 tested, under 10 active; shares compounds with hcDAF12 agonist; AID 743027, 2013;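 active means mean percent activation of the reporter above a cutoff set as the average over tested compounds plus their standard deviation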
Target sequence (P55055 whole entry, looked up, the tested form may be a part): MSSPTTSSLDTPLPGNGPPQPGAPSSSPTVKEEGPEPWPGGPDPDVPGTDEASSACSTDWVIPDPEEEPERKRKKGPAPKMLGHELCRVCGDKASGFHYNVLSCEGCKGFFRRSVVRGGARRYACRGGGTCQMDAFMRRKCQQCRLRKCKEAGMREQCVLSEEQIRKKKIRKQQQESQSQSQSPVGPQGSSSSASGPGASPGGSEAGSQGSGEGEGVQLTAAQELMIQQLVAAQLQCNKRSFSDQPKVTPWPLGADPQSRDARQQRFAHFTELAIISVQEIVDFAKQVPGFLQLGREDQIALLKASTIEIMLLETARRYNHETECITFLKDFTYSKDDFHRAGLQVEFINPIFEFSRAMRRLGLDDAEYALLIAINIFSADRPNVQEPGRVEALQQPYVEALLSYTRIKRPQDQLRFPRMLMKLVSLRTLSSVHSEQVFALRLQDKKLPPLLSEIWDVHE
hcDAF12 conf: H. contortus DAF-12 receptor agonists, confirmation, cell-based, luminescence, HEK293, lit1-tk-luc, triplicate | shares compounds with hcDAF12 agonist | HEK293 hcDAF-12 lit1-tk-luc reporter; % of Δ7-dafachronic acid response | activation, % at 6.8 µM | 61% of 3,400 active;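 active means mean activation across triplicate tests above the threshold derived from the earlier primary screen, cut at about 5.5% in these data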
Large screens that a line does not name were inactive (follow-up assays come after a bar, where shown).

O=C(Nc1ccc2nccnc2c1)c1cnccn1	hcDAF12 agonist 6.7 | LXRb hcDAF ctr inactive | hcDAF12 conf inactive
Cn1c(O)c(N=NC(=O)Cn2ccc(C(F)(F)F)n2)c2ccccc21	hcDAF12 agonist 9.1 | LXRb hcDAF ctr inactive | hcDAF12 conf inactive
Cc1[nH]n(-c2ccccc2)c(=O)c1N=Nc1ccc(Cl)cc1	hcDAF12 agonist 8.6 | LXRb hcDAF ctr inactive | hcDAF12 conf inactive
O=C1C=CC(=O)N1c1ccc2ccccc2c1	hcDAF12 agonist 7.4 | LXRb hcDAF ctr inactive | hcDAF12 conf inactive
CCCn1c(=O)c2ccccc2n2c(SCc3nc4ccccc4s3)nnc12	hcDAF12 agonist 9.5, DAX1 inh-1 3.7, ssDAF12 agonist 1.1 | LXRb hcDAF ctr inactive | hcDAF12 conf 7.3
CN(CC(=O)Nc1ccc(Cl)cc1)C(=O)CCC1CCCC1	none
CCC1(C)N=C(c2ccc3c(c2)OCO3)CC(c2ccccc2O)N1 (stereo not given)	hcDAF12 agonist 7.9 | LXRb hcDAF ctr inactive | hcDAF12 conf inactive
COc1ccc(C(=O)Nn2cnnc2)cc1	none
N#Cc1c(NC(=O)CSC2=NCCS2)sc2c1CCCC2	none
COc1ccc(C(=O)CN2C(=O)COc3ccccc32)cc1	none
Cc1cc2oc3c(c(=O)c2cc1C)C(c1cccc(Br)c1)N(Cc1ccco1)C3=O (stereo not given)	none
Cc1ccc(Nc2nc(CSc3nnc(-c4ccccc4C)n3C)cs2)cc1	hcDAF12 agonist 6.8 | LXRb hcDAF ctr inactive | hcDAF12 conf inactive
C/C(=N\Nc1nc2ccccc2[nH]1)c1cc2ccccc2o1	hcDAF12 agonist 7.4 | LXRb hcDAF ctr inactive | hcDAF12 conf 8.7
C/C(=N/N=C(/C)c1cccs1)c1cccs1	hcDAF12 agonist 8.3, ssDAF12 agonist 1.1, hgDAF-12 ag 16, DAX1 inh-2 6.1 | LXRb hcDAF ctr inactive | hcDAF12 conf 11
O=C(CNC(=O)c1ccccc1Cl)N/N=C/c1ccc2c(c1)OCO2	none
CCOC(=O)N1CCC(NC(=O)c2ccc3c(c2)N=C(CC)c2cc(C)ccc2S3)CC1	none
CC1=NN(c2ccccc2)C(=O)/C1=C/c1ccc[nH]1	hcDAF12 agonist 7.6, ssDAF12 agonist 1.1 | LXRb hcDAF ctr inactive | hcDAF12 conf 8.8
C/C(=N\NC(=O)c1cc2ccccc2cc1O)c1ccc2c(c1)OCO2	none
COc1ccc(C2C(O)C(c3c[nH]c4ccccc34)=NN2C(=O)CCl)cc1 (stereo not given)	none
Cc1ccc(-n2ncc(C(=O)NC3CC3)c2C2CCN(C(=O)OC(C)(C)C)CC2)cc1	none
O=C1CCN(Cc2ccccc2)C=C1c1ccc2ccccc2c1	hcDAF12 agonist 9.4, ssDAF12 agonist 1.0, hgDAF-12 ag 11 | LXRb hcDAF ctr inactive | hcDAF12 conf 7.0
COCCNc1c(-c2ccc(OC)c(OC)c2)nc2ccc(Cl)cn12	none
CCCCn1c(O)c2n(c1=O)Cc1ccccc1N=C2c1ccc(C)cc1	hcDAF12 agonist 7.3 (no result: DAX1 inh-2) | LXRb hcDAF ctr inactive | hcDAF12 conf inactive
O=C(N/N=C\c1cn[nH]c1-c1ccc(Cl)cc1)c1cccs1	none
COC(=O)c1ccc(Cn2ccc3ccc(-c4ccc5ccn(Cc6ccc(OC)cc6)c5c4)cc32)cc1	none (no result: DAX1 inh-2)
CC1=NN(c2ccccc2)C(=O)C1=Cc1ccccc1	none
O=S(=O)(NCc1c(Cl)cccc1Oc1ccccc1)c1ccccc1	hcDAF12 agonist 20.2 | LXRb hcDAF ctr inactive | hcDAF12 conf inactive
CCN(CC)CCCNC(=O)c1cc2c(-c3ccc(Cl)cc3)nn(C)c2s1	hcDAF12 agonist 6.6, DAX1 inh-2 5.5 | LXRb hcDAF ctr inactive | hcDAF12 conf 6.7
Cc1cc(C)n2ncc(C(=O)Nc3ccc4c(c3)CCC4)c2n1	hcDAF12 agonist 6.8 (no result: DAX1 inh-1, SMARCA2 act, DAX1 inh-2) | LXRb hcDAF ctr inactive | hcDAF12 conf 6.2
Cn1c(SCC2CCCO2)nnc1-c1ccncc1 (stereo not given)	none
Cc1ccc(N2CC(C(=O)Nc3ccc(S(=O)(=O)Nc4nccs4)cc3)CC2=O)cc1 (stereo not given)	none
COc1ccc(OCc2cc(C(=O)NC3CCOC(C)(C)C3)no2)c2ccccc12 (stereo not given)	hcDAF12 agonist 7.9, DAX1 inh-1 4.1, ssDAF12 agonist 2.1 | LXRb hcDAF ctr inactive | hcDAF12 conf 8.0
CC(=O)Nc1ccc(NC(=O)c2ccccc2Br)cc1	none (no result: DAX1 inh-2)
O=C(NNC(=O)C1CCCCC1)c1ccncc1	none
COc1cccc(NC(=O)n2ncc3c(C)cccc32)c1	hcDAF12 agonist 13.3, ssDAF12 agonist 1.8, hgDAF-12 ag 16.9 | LXRb hcDAF ctr inactive | hcDAF12 conf 13.5
Cc1c(Cc2ccccc2)c(=O)oc2c(C)c(OCC(=O)NCC3CCC(C(=O)O)CC3)ccc12 (stereo not given)	hcDAF12 agonist 7.3 | LXRb hcDAF ctr inactive | hcDAF12 conf inactive
Cn1cc(C2CC(c3ccccc3)=NN2C(=O)c2ccccc2)c2ccccc21 (stereo not given)	hcDAF12 agonist 7.9 | LXRb hcDAF ctr inactive | hcDAF12 conf inactive
COc1ccccc1C(=O)NNC(=O)c1cccc(F)c1	hcDAF12 agonist 10.4, DAX1 inh-1 3.9, ssDAF12 agonist 1.2 | LXRb hcDAF ctr inactive | hcDAF12 conf 11.0
O=C1C(Cl)=C(N2CCCCC2)C(=O)N1Cc1ccccc1	none
N#C/C(=C\c1cn(-c2ccccc2)nc1-c1cc2ccccc2o1)c1nc2ccccc2[nH]1	hcDAF12 agonist 6.6 | LXRb hcDAF ctr inactive | hcDAF12 conf inactive
CN(C)S(=O)(=O)c1ccc(Oc2ccccc2)cc1	none
O=C(NCC1CCCO1)C1CC(c2ccccc2Cl)=NO1 (stereo not given)	none
CCCCCCCCN1C(=O)[C@@H](CC(=O)NCCCOCCCC)C[C@@]2(C(=O)OC)C1=C[C@H](C(C)C)O[C@@H]2C1CC1	none (no result: DAX1 inh-2)
